For 5 molecules, composite z-score, composite Z-score and z-score results are on record in PubChem BioAssay.

The target in assay [1] is Albumin (Bos taurus) (UniProt P02769). The experiment in a line: bovine serum albumin binders on microarray, profiling panel, artefact control for SMM control protein annotation, biochemical, small-molecule microarray, Alexa647 label, 635/667 nm fluorescence (AID 1118).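 Further: score merges 667 nm emission intensity and signal-to-noise per printed compound spot.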 Conditions: BSA-A647 binding, fluorescence 635 nm, higher = more signal.
Chain of Albumin (Bos taurus) (P02769 whole entry, looked up): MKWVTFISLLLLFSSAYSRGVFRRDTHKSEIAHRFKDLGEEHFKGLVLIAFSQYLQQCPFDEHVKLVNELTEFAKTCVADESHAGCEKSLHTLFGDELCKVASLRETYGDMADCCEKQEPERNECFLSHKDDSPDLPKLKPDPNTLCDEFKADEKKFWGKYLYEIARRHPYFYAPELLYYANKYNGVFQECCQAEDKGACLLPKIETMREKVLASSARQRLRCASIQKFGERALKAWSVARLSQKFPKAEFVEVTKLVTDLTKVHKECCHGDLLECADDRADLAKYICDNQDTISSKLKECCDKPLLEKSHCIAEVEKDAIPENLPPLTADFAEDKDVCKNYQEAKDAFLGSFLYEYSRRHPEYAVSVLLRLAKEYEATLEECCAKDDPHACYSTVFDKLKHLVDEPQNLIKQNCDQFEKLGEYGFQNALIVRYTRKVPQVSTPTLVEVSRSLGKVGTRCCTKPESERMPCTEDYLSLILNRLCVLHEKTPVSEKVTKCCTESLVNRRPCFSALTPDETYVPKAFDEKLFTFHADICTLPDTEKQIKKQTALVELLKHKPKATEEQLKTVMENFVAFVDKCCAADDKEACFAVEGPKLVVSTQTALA
Assay [2] is described as follows: small-molecule microarray binders of probe aXIP, primary screen, biochemical, NeuroSMM set, 635/667 nm fluorescence (AID 1119).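 Further: probe is the protein aXip251-270 applied at 1 µg/mL to compound-printed slides; binding of probe to printed compounds measured as 667 nm fluorescence plus signal to noise.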 Particulars: higher = more signal, called active from +8 up or from −8 down.
Assay [3] in a line: small-molecule binders of probe aNOTCH3, primary screen, biochemical, small-molecule microarray, 635/667 nm fluorescence (AID 1120).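 Further: probe is a biotin-tagged antibody raised against NOTCH3 rather than NOTCH3 protein; score merges spot fluorescence near 667 nm with spot signal to noise.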 Conditions: higher = more signal.
The nature of assay [4]: small-molecule binders of probe aNOTCH2, primary screen, biochemical, small-molecule microarray, 635/667 nm fluorescence (AID 1121).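 Further: score merges feature fluorescence read at 667 nm with its signal to noise.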 Particulars: higher = more signal.
Assay [5] addresses Carbonic anhydrase 2 (Homo sapiens) (UniProt P00918). Kind of assay: CAII small-molecule binders, profiling panel, biochemical, small-molecule microarray, Alexa647-labelled CAII (AID 1122). Particulars: CAII-A647 binding fluorescence, higher = more signal.
Assay [6] is described as follows: COS7 lysate on small-molecule microarray, probe aHis, 635 nm (AID 1123).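 Further: z-score combines 667nm fluorescence intensity with signal-to-noise per printed compound spot.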 Conditions: COS7 cell lysate, fluorescence, higher = more signal.
Assay [7] can be described thus: compound binding in COS7 lysate, probe aLAP1, primary screen, cell lysate, small-molecule microarray (AID 1124).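 Further: lysate comes from COS7 cells expressing LAP1 and is applied at 0.3 µg/mL; score merges spot fluorescence near 667 nm with signal-to-noise over triplicate slides.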 Particulars: probe aLAP1, fluorescence, higher = more signal.
In assay [8] the test system is Sam68 (KHDRBS1). The experiment in a line: Sam68 small-molecule binders, primary screen, biochemical, small-molecule microarray, 635 nm fluorescence (AID 1125).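 Further: score merges 667 nm channel intensity with signal to noise over triplicate slides.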 Conditions: small-molecule microarray binding, higher = more signal.
Assay [9] deals with Chordin-like protein 2 (CHRDL2). The experiment in a line: CHRDL2 small-molecule binders, primary screen, biochemical, small-molecule microarray, 635 nm fluorescence (AID 1126).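 Further: printed compound slides probed with Chrdl2 protein at 4 µg/mL for 1 h at 4 C; score merges 667 nm emission intensity with signal to noise over three replicate slides.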 Particulars: small-molecule microarray binding, fluorescence 635 nm; higher = more signal.
The target in assay [10] is Concanavalin-A (Canavalia ensiformis) (UniProt P02866). Kind of assay: ConA small-molecule binders, primary screen, artefact control for SMM control protein annotation, biochemical, small-molecule microarray, Alexa647 label, 635 nm (AID 1127).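 Further: z combines 667 nm emission intensity with signal-to-noise across three replicate slides.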 Conditions: ConA-A647 binding fluorescence, higher = more signal.
Chain of Concanavalin-A (Canavalia ensiformis) (P02866 whole entry, looked up): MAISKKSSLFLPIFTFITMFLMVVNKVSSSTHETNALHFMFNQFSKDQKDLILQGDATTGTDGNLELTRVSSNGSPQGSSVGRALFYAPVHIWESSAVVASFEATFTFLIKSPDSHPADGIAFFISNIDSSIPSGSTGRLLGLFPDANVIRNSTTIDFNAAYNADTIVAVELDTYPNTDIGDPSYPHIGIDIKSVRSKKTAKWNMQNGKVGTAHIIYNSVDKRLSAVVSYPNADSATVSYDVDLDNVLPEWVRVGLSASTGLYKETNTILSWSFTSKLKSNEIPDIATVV
Assay [11] is described as follows: anti-His antibody binders, primary screen, artefact control for SMM control protein annotation, biochemical, small-molecule microarray, 635 nm fluorescence (AID 1128).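 Further: score merges feature fluorescence with signal-to-noise for each printed compound spot.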 Particulars: anti-His Alexa647 antibody binding, higher = more signal.
Assay [12] deals with Human papillomavirus type 1a E7 protein (residues 1-88). Kind of assay: HPV1a E7 small-molecule binders, primary screen, biochemical, small-molecule microarray, residues 1-88, 635 nm (AID 1129). Conditions: small-molecule microarray binding, fluorescence 635 nm; higher = more signal.
The target of assay [13] is Focal adhesion kinase 1 (Homo sapiens) (UniProt Q05397). Kind of assay: small-molecule microarray binders of FAK, primary screen, biochemical, 635/667 nm fluorescence, BSA, DTT (AID 1130).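 Further: composite of spot emission at 667 nm and signal to noise over triplicate slides.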 Particulars: PTK2 binding, 635 nm fluorescence, higher = more signal.
Chain of Focal adhesion kinase 1 (Homo sapiens) (Q05397 whole entry, looked up): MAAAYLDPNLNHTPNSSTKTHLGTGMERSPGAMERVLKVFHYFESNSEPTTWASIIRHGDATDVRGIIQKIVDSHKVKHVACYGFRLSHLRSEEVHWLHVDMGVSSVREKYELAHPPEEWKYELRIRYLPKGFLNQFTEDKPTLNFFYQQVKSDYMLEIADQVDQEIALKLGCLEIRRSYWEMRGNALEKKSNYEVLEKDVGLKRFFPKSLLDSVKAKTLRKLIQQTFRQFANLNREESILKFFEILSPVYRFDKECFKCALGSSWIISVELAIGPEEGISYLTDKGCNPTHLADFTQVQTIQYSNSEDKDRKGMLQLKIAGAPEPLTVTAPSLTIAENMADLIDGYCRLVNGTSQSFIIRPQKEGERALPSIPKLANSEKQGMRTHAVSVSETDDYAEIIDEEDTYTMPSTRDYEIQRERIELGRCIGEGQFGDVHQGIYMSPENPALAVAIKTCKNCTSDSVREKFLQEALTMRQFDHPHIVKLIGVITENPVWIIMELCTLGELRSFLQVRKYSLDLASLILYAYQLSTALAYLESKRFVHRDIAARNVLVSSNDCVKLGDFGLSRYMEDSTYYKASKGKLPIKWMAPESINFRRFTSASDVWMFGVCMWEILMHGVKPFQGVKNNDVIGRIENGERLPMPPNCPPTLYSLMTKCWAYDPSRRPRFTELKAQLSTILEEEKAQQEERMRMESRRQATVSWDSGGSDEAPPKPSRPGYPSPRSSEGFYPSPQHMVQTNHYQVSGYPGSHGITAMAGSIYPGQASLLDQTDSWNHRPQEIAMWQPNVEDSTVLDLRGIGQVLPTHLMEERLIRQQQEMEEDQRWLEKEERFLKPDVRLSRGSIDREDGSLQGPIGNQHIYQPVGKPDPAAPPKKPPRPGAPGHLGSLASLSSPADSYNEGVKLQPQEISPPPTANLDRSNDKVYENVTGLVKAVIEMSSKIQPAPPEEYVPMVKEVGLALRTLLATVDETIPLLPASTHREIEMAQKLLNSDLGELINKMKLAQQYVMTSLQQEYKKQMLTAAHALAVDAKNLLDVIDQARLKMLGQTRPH
Assay [14] concerns Fibrinogen (Alexa647-labelled). Kind of assay: fibrinogen binders on compound microarrays, profiling panel, artefact control for SMM control-protein annotation, biochemical, small-molecule microarray, 635/667 nm fluorescence (AID 1131).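 Further: z-score merges 667 nm fluorescence with per-spot signal-to-noise over triplicate slides.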 Conditions: fibrinogen-A647 binding fluorescence, higher = more signal.
The target in assay [15] is Follistatin (Homo sapiens) (UniProt P19883). The experiment in a line: follistatin binders on small-molecule microarrays, primary screen, biochemical, small-molecule microarray, 635/667 nm fluorescence (AID 1132). Conditions: FST binding, 635 nm fluorescence, higher = more signal.
Chain of Follistatin (Homo sapiens) (P19883 whole entry, looked up): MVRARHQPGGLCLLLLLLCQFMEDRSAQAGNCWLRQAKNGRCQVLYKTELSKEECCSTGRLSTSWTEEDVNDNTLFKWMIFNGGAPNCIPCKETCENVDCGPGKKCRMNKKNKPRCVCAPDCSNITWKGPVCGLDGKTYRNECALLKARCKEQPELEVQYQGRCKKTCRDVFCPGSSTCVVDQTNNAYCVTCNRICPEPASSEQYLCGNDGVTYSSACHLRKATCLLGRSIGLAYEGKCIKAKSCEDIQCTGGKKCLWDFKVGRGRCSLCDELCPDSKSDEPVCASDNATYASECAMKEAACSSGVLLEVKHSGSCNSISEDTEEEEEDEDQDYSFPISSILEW
Assay [16] concerns the target Fibroblast growth factor 2 (Homo sapiens) (UniProt P09038). The experiment in a line: FGF2 binders on small-molecule microarrays, primary screen, biochemical, small-molecule microarray, 635/667 nm fluorescence (AID 1133). Particulars: small-molecule microarray binding, FGF2, fluorescence 635/667; higher = more signal.
Assay [17] can be described thus: mitochondrial membrane potential change in A549 cells, profiling panel, cell-based, JC-1 fluorescence, basal, 24 h, 100 nL (AID 1138).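 Further: A549 lung adenocarcinoma cells under basal conditions with no added stimulus; test concentration not given here.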 Particulars: higher = more signal.
The test system of assay [18] is Lefty1. Kind of assay: Lefty1 binders on small-molecule microarrays, primary screen, biochemical, small-molecule microarray, 635/667 nm fluorescence (AID 1139). Particulars: small-molecule microarray binding, fluorescence 635/667; higher = more signal.
Assay [19] deals with wheat germ agglutinin (Triticum aestivum), Alexa647-labelled. Kind of assay: wheat germ agglutinin binders on compound microarrays, profiling panel, artefact control for SMM control-protein annotation, biochemical, small-molecule microarray, 635/667 nm fluorescence (AID 1140).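 Further: score merges 667 nm feature emission with signal to noise over triplicate slides.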 Conditions: WGA-A647 binding, 635 nm fluorescence, higher = more signal.
Assay [20] concerns the target Luciferin 4-monooxygenase (Photinus pyralis) (UniProt P08659). Kind of assay: firefly luciferase enzyme inhibitors, primary screen, biochemical, luminescence, purified enzyme, 2006 set (AID 1141).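 Further: cell-free assay with purified firefly luciferase at 100 ng per well in PBS; test concentration not given here.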 Particulars: SteadyGlo luminescence, 30 min, higher = more signal, called active from +8 up or from −8 down.

Calls of active or inactive are those of the source.

Chain of Luciferin 4-monooxygenase (Photinus pyralis) (P08659 whole entry, looked up): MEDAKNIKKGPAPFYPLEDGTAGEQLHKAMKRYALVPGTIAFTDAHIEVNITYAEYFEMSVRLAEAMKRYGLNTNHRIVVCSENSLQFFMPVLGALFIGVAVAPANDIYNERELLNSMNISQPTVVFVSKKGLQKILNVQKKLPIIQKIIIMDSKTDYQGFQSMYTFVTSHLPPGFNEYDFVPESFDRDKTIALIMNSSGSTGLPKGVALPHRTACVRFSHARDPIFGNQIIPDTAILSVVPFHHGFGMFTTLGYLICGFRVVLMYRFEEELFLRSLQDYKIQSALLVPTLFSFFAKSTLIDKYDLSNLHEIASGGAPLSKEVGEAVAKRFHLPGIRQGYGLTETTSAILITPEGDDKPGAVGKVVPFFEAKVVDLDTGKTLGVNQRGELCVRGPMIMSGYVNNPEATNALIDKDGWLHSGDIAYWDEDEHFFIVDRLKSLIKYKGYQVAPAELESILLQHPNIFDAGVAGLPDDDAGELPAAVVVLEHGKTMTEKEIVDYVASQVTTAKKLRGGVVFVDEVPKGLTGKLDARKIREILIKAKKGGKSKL
Chain of Fibroblast growth factor 2 (Homo sapiens) (P09038 whole entry, looked up): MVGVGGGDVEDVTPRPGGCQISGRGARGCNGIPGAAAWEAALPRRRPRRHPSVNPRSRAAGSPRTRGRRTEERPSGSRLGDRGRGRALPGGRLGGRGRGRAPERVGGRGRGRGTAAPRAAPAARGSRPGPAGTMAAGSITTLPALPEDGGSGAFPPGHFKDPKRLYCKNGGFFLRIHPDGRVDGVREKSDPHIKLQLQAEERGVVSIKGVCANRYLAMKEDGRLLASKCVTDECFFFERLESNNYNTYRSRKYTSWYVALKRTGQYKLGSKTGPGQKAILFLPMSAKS

On to `Cc1ccc(S[C@]2(C(=O)NCCCN(C)C)CC(=O)N(C3CCCCC3)[C@@H]2c2ccc(CO)cc2)cc1`, for which the composite z-score in assay [1] is 0.156; in [3], -0.182; in [4], -0.0761; in assay [5] it was 0.228; in [6], -0.111; in [7] it was -0.183. For the same molecule, the composite z-score in assay [8] was -1.01; in assay [9] it was -1.18; in assay [10], -0.957; in assay [11] it was -0.693; in assay [12], -0.612; in assay [13], 0.116. Moreover, the composite z-score in assay [14] is -1.43; in [15], -0.24; in assay [16], -0.852; in [18] it was -0.562; in assay [19], 0.165. Moreover, the composite Z-score in assay [2] was 0.0469 (inactive). Further, the z-score is 1.28 in [17] and 0.437 (inactive) in assay [20].

Consider `CCC[C@@H]1C[C@@]1(CCC)[C@@H](NC(=O)OCc1ccccc1)c1ccc(-c2ccccc2)cc1`, for which the composite z-score in assay [1] is -0.477; in assay [3], 0.112; in [4], 0.0339; in assay [5], -0.198; in assay [6], 0.27; in [7] it was 0.643. Moreover, the composite z-score in [8] is -0.303; in [9], -0.141; in assay [10], -0.914; in assay [11], -0.526; in assay [12], -0.691; in assay [13], -0.278. The composite z-score is -1.37 in [14]; 0.136 in assay [15]; -0.824 in assay [16]; -0.543 in assay [18]; -0.693 in assay [19]. The composite Z-score in assay [2] is 0.572 (inactive). The z-score in [17] is 0.289; in assay [20], -0.765 (inactive).

Regarding `CC(C)(C)OC(=O)CC[C@@]1(C(=O)NCc2ccccc2)N=C(c2ccc(OCCCO)cc2)O[C@@H]1c1ccccc1N=[N+]=[N-]`, the composite z-score in [1] turned out to be 0.952; in assay [3] it was 0.66; in [4], 0.115; in assay [5], 0.73; in assay [6], 2.97; in assay [7] it was 0.935. For the same molecule, the composite z-score in assay [8] was determined as 1.29; in [9], 0.134; in [10], 1.04; in assay [11] it was 1.63; in [12], 1.25; in [13], 1.22. The composite z-score came out at 0.951 in [14]; 1.39 in [15]; 1.58 in [16]; 0.432 in [18]; 1.07 in [19]. Also, the composite Z-score in [2] is 0.399 (inactive). Also, the z-score in assay [17] was -1.16; in assay [20], -11 (active).

`Cc1cc(C)cc(N2C(=O)CSC2c2cccc([N+](=O)[O-])c2)c1` (stereo not given): the composite z-score in assay [1] is 0.892; in assay [3], -0.0023; in assay [4], -0.124; in assay [5], 0.621; in [6], 1.94; in assay [7], 0.798. For the same molecule, the composite z-score in assay [8] came to 1.3; in assay [9] it was 0.052; in assay [10], 1.19; in [11], 2.27; in [12], 1.22; in [13], 1.55. Besides, the composite z-score in [14] turned out to be 1.03; in [15], 0.45; in [16] it was 0.963; in assay [18], 1.53; in assay [19], 1.1. For the same molecule, in assay [2], the composite Z-score is 0.027 (inactive). The results for the z-score in [17] and in assay [20] were 0.492 and -0.992 (inactive), respectively.

For the molecule `C=CCC(OC(C)=O)[C@@H]1[C@@H](N(Cc2ccc(-c3cccc(C(F)(F)F)c3)o2)C(=O)c2ccc(-c3ccccc3)cc2)c2cc(OCCCO)ccc2N1C(=O)c1ccc2ccccc2n1` (stereo not given in full), the composite z-score was -0.267 in [1]; -0.0077 in assay [3]; 0.357 in [4]; -0.232 in assay [5]; 0.266 in assay [6]; -0.154 in [7]. For the same molecule, the composite z-score in assay [8] was -0.734; in [9], 0.198; in [10], -0.458; in assay [11], 0.445; in [12], -0.507; in [13] it was 0.0509. The composite z-score in assay [14] was 0.401; in assay [15], 0.772; in assay [16], -0.0036; in assay [18], 0.149; in assay [19], -0.0763. In [2], the composite Z-score was -0.219 (inactive). For the same molecule, the z-score in assay [17] was 0.404; in [20] it was 0.141 (inactive).
